Source: PubChem BioAssay (NCI)
This is part of a sample that, as a whole, favours compounds with a hit. Of some 83,000 tested, about 20% had one in any assay.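 For each line, cells grew in 96-well plates with the test compound present at a single concentration for 48 hours.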 Active and inactive are the calls of the source. Rule for the calls: active = growth percent below 10; inactive = the rest.

How the values were obtained:
Assay in all cases: NCI-60 one-dose screen, 48 h (100 = growth as untreated, 0 = no growth, -100 = all killed)
Conditions in all cases: 10 µM unless noted
HCT-15 colon = tested on: HCT-15 colon
HT29 colon = tested on: HT29 colon
SNB-75 CNS = tested on: SNB-75 CNS
SNB-19 CNS = tested on: SNB-19 CNS
U251 CNS = tested on: U251 CNS
PC-3 prostate = tested on: PC-3 prostate
SK-MEL-5 melanoma = tested on: SK-MEL-5 melanoma
LOX IMVI melanoma = tested on: LOX IMVI melanoma
SK-MEL-28 melanoma = tested on: SK-MEL-28 melanoma
SK-MEL-2 melanoma = tested on: SK-MEL-2 melanoma
EKVX NSCLC = tested on: EKVX NSCLC
SN12C renal = tested on: SN12C renal
UO-31 renal = tested on: UO-31 renal
TK-10 renal = tested on: TK-10 renal
ACHN renal = tested on: ACHN renal
A498 renal = tested on: A498 renal
CCRF-CEM leukemia = tested on: CCRF-CEM leukemia
MOLT-4 leukemia = tested on: MOLT-4 leukemia

Measured: growth

O=C1CCC/C=C\C[C@H]2C=C(Cl)C(=O)/C2=C/C[C@H](CCCCC(F)(F)F)OC(=O)CCC/C=C\C[C@H]2C=C(Cl)C(=O)/C2=C/C[C@H](CCCCC(F)(F)F)O1
inactive: EKVX NSCLC 13.3% [7.5 µM]
active: HCT-15 colon 1.46% [7.5 µM] | HT29 colon -50.5% [7.5 µM] | SNB-75 CNS -1.55% [7.5 µM] | SNB-19 CNS -37.9% [7.5 µM] | U251 CNS -67.7% [7.5 µM] | PC-3 prostate -44.8% [7.5 µM] | SK-MEL-5 melanoma -94.1% [7.5 µM] | LOX IMVI melanoma -80.2% [7.5 µM] | SK-MEL-28 melanoma -52.6% [7.5 µM] | SK-MEL-2 melanoma -45.5% [7.5 µM] | SN12C renal -27.1% [7.5 µM] | UO-31 renal -93.3% [7.5 µM] | TK-10 renal -23% [7.5 µM] | ACHN renal -93.1% [7.5 µM] | A498 renal -49.5% [7.5 µM] | CCRF-CEM leukemia 3.14% [7.5 µM]

NCCn1cc(-c2nc(-c3c[nH]c4ncccc34)cs2)c2cc(Br)ccc21
inactive: HCT-15 colon 27.1% | HT29 colon 31% | SNB-75 CNS 72.7% | SNB-19 CNS 79.3% | U251 CNS 67.9% | PC-3 prostate 59.9% | SK-MEL-5 melanoma 85.1% | LOX IMVI melanoma 82.6% | SK-MEL-28 melanoma 99.4% | SK-MEL-2 melanoma 101% | EKVX NSCLC 64% | SN12C renal 78% | UO-31 renal 62.2% | TK-10 renal 149% | ACHN renal 76.4% | A498 renal 93.6% | CCRF-CEM leukemia 60%

C=C1C(=O)O[C@H]2[C@H]1CC/C(COC(=O)NCCc1c[nH]c3ccccc13)=C\CC[C@@]1(C)O[C@@H]21
active: HCT-15 colon -9.58% | HT29 colon -39.8% | LOX IMVI melanoma -63.2% | SK-MEL-28 melanoma -17.6% | SN12C renal -0.18% | UO-31 renal -100% | TK-10 renal -20.7% | ACHN renal -93.7% | CCRF-CEM leukemia 3.28% | MOLT-4 leukemia -3.9%
inactive: SNB-75 CNS 61.3% | SNB-19 CNS 56.9% | U251 CNS 59.9% | PC-3 prostate 35.1% | SK-MEL-5 melanoma 12.8% | SK-MEL-2 melanoma 61.5% | EKVX NSCLC 69.2% | A498 renal 80.8%

CCN1CCN(c2nc(C)cc(N(CCCNc3ccnc4cc(Cl)ccc34)Cc3ccco3)n2)CC1
inactive: HCT-15 colon 17.9% | HT29 colon 11.4% | SNB-75 CNS 66.8% | SNB-19 CNS 73.1% | U251 CNS 42.2% | PC-3 prostate 53.9% | SK-MEL-2 melanoma 75.1% | EKVX NSCLC 63.1% | SN12C renal 50.6% | UO-31 renal 33.1% | TK-10 renal 108% | ACHN renal 30.2% | A498 renal 78.1% | CCRF-CEM leukemia 42% | MOLT-4 leukemia 43.5%
active: SK-MEL-5 melanoma -37.8% | LOX IMVI melanoma 9.87% | SK-MEL-28 melanoma -63.7%

c1cnc2[nH]cc(-c3csc(-c4cn(CCCN5CCCCC5)c5ccccc45)n3)c2c1
inactive: SNB-75 CNS 60.2% | SNB-19 CNS 39.2% | U251 CNS 10.4% | PC-3 prostate 34.9% | SK-MEL-2 melanoma 93.7% | EKVX NSCLC 65.8% | SN12C renal 63.4% | UO-31 renal 43.8% | TK-10 renal 115% | ACHN renal 60.2% | A498 renal 83.8%
active: HCT-15 colon 4.45% | HT29 colon -55.8% | SK-MEL-5 melanoma -80.1% | LOX IMVI melanoma -67.6% | SK-MEL-28 melanoma -68.4% | CCRF-CEM leukemia 6.17% | MOLT-4 leukemia -10.6%

Cc1cc(N(CCCNc2ccnc3cc(Cl)ccc23)Cc2ccco2)nc(Cl)n1
inactive: HCT-15 colon 48.5% | HT29 colon 22.1% | SNB-75 CNS 66% | SNB-19 CNS 75.1% | U251 CNS 60.7% | PC-3 prostate 49% | LOX IMVI melanoma 42.2% | SK-MEL-28 melanoma 77.7% | SK-MEL-2 melanoma 65.4% | EKVX NSCLC 43.5% | SN12C renal 58.8% | UO-31 renal 36.7% | TK-10 renal 62.6% | ACHN renal 64.8% | A498 renal 46.1% | CCRF-CEM leukemia 67.3% | MOLT-4 leukemia 43.4%
active: SK-MEL-5 melanoma -8.23%

O=C1Nc2ccccc2/C1=C/c1cn(CCCn2c3ccccc3c(=O)c3ccccc32)c2ccccc12
inactive: HCT-15 colon 82.3% | HT29 colon 91.8% | SNB-75 CNS 69.7% | SNB-19 CNS 98.2% | U251 CNS 93.3% | PC-3 prostate 62.5% | SK-MEL-5 melanoma 74.7% | LOX IMVI melanoma 86% | SK-MEL-28 melanoma 107% | SK-MEL-2 melanoma 84.4% | EKVX NSCLC 60.3% | SN12C renal 92% | UO-31 renal 44.6% | TK-10 renal 140% | ACHN renal 89% | A498 renal 112% | CCRF-CEM leukemia 98.4% | MOLT-4 leukemia 77.7%

Cc1cc(N2CCOCC2)nc(N(CCCNc2ccnc3cc(Cl)ccc23)Cc2ccco2)n1
active: HT29 colon -2.68% | LOX IMVI melanoma 4.95% | MOLT-4 leukemia 9.42%
inactive: HCT-15 colon 24% | SNB-75 CNS 51.6% | SNB-19 CNS 20.4% | U251 CNS 25.4% | PC-3 prostate 34.7% | SK-MEL-5 melanoma 11.3% | SK-MEL-28 melanoma 49.5% | SK-MEL-2 melanoma 11.9% | EKVX NSCLC 49.4% | SN12C renal 40.4% | UO-31 renal 32.2% | TK-10 renal 47.9% | ACHN renal 46.9% | A498 renal 45.2% | CCRF-CEM leukemia 30.6%

Cn1cc(-c2csc(-c3cn(CCN)c4ccccc34)n2)c2cccnc21
inactive: HCT-15 colon 46.6% | HT29 colon 30.3% | SNB-75 CNS 46.8% | SNB-19 CNS 65.3% | PC-3 prostate 46.7% | SK-MEL-5 melanoma 23.7% | LOX IMVI melanoma 45.3% | SK-MEL-28 melanoma 73% | SK-MEL-2 melanoma 61% | EKVX NSCLC 50.4% | SN12C renal 54.1% | UO-31 renal 33.2% | TK-10 renal 92.9% | ACHN renal 56.6% | A498 renal 74.9% | MOLT-4 leukemia 10.1%
active: U251 CNS -75% | CCRF-CEM leukemia 8.25%

COc1ccc2c(c1)c(-c1nc(-c3cn(C)c4ncccc34)cs1)cn2CCCN1CCCCC1
inactive: SNB-75 CNS 77.5% | SNB-19 CNS 55.2% | PC-3 prostate 51.1% | SK-MEL-5 melanoma 28.6% | LOX IMVI melanoma 28.3% | SK-MEL-2 melanoma 102% | EKVX NSCLC 61.6% | SN12C renal 76.2% | UO-31 renal 62.9% | TK-10 renal 89.7% | A498 renal 74.7% | MOLT-4 leukemia 23.4%
active: HCT-15 colon -69.9% | HT29 colon -16.5% | U251 CNS -18.4% | SK-MEL-28 melanoma -77.5% | ACHN renal 1.33% | CCRF-CEM leukemia 2.69%

N#CC1=C(N)Oc2c(sc3c(F)cccc23)C1c1ccc(Cl)cc1 (stereo unspecified)
active: PC-3 prostate 8.41% | SK-MEL-2 melanoma -3.89% | MOLT-4 leukemia 8.38%
inactive: HCT-15 colon 23.9% | HT29 colon 15.6% | SNB-75 CNS 13.8% | SNB-19 CNS 29.2% | U251 CNS 25.7% | SK-MEL-5 melanoma 18.1% | LOX IMVI melanoma 30.3% | SK-MEL-28 melanoma 49.6% | EKVX NSCLC 51.4% | SN12C renal 36.2% | UO-31 renal 41.7% | TK-10 renal 78.4% | ACHN renal 42% | A498 renal 46.6% | CCRF-CEM leukemia 15.1%

Cc1cc(N2CCCCC2)nc(N(CCNc2ccnc3cc(Cl)ccc23)Cc2ccco2)n1
inactive: HCT-15 colon 13.8% | SNB-75 CNS 43.9% | U251 CNS 14.4% | PC-3 prostate 13.9% | SK-MEL-28 melanoma 38.9% | SK-MEL-2 melanoma 76.4% | EKVX NSCLC 64.8% | SN12C renal 24% | UO-31 renal 40.6% | TK-10 renal 68.5% | ACHN renal 27.8% | A498 renal 61.3% | CCRF-CEM leukemia 10.2%
active: HT29 colon 6.61% | SNB-19 CNS -69.9% | SK-MEL-5 melanoma -90.5% | LOX IMVI melanoma -12.6% | MOLT-4 leukemia 0.376%

COc1ccc2c(c1)c(-c1nc(-c3c[nH]c4ncccc34)cs1)cn2CCN
inactive: HCT-15 colon 43.7% | HT29 colon 55.9% | SNB-75 CNS 56.6% | SNB-19 CNS 79.4% | U251 CNS 66.7% | PC-3 prostate 42.8% | SK-MEL-5 melanoma 72.9% | LOX IMVI melanoma 66% | SK-MEL-28 melanoma 100% | SK-MEL-2 melanoma 75.2% | EKVX NSCLC 50.1% | SN12C renal 78.2% | UO-31 renal 48.5% | TK-10 renal 71.9% | ACHN renal 41.3% | A498 renal 72.2% | CCRF-CEM leukemia 55.8% | MOLT-4 leukemia 46.4%

Cn1cc(-c2csc(-c3cn(CCCN4CCCCC4)c4ccc(Br)cc34)n2)c2cccnc21
active: HCT-15 colon -78.2% | HT29 colon -72.8% | SNB-19 CNS -45.3% | U251 CNS -80.6% | PC-3 prostate -8.66% | SK-MEL-5 melanoma -33.7% | LOX IMVI melanoma -71.4% | SK-MEL-28 melanoma -86.6% | SN12C renal -31.3% | UO-31 renal -93.9% | ACHN renal -61.1% | CCRF-CEM leukemia -23.8% | MOLT-4 leukemia -46.3%
inactive: SNB-75 CNS 63.6% | SK-MEL-2 melanoma 37% | EKVX NSCLC 49.6% | TK-10 renal 26.7% | A498 renal 79.1%

Cn1cc(-c2csc(-c3cn(CCCN4CCCCC4)c4ccccc34)n2)c2cccnc21
active: HCT-15 colon -78.2% | HT29 colon -87.7% | SNB-19 CNS -65.6% | U251 CNS -90.5% | PC-3 prostate -55.7% | SK-MEL-5 melanoma -98.5% | LOX IMVI melanoma -71.9% | SK-MEL-28 melanoma -82.6% | SN12C renal -70.9% | UO-31 renal -90.2% | TK-10 renal -84.3% | ACHN renal -97.4% | CCRF-CEM leukemia -27.9% | MOLT-4 leukemia -50.5%
inactive: SNB-75 CNS 49.3% | SK-MEL-2 melanoma 101% | EKVX NSCLC 70.8% | A498 renal 82.6%

NCCn1cc(-c2nc(-c3c[nH]c4ncccc34)cs2)c2ccccc21
inactive: HCT-15 colon 88.6% | HT29 colon 98.2% | SNB-75 CNS 61.9% | SNB-19 CNS 89.4% | U251 CNS 91.5% | PC-3 prostate 70.2% | SK-MEL-5 melanoma 77.2% | LOX IMVI melanoma 89.9% | SK-MEL-28 melanoma 107% | SK-MEL-2 melanoma 103% | EKVX NSCLC 53.6% | SN12C renal 78.7% | UO-31 renal 51.3% | TK-10 renal 148% | ACHN renal 82.9% | A498 renal 88.2% | CCRF-CEM leukemia 88.5% | MOLT-4 leukemia 96.4%
